# Experimental data as given in PubChem BioAssay AID2455 (National Center for Advancing Translational Sciences (NCATS), 2010).
# The other results are listed elsewhere or left out. Inconclusive results are not listed. Calls of active or inactive are those of the source. Calls come from the whole dose curve.
# Biological target: Vitamin D3 receptor (Homo sapiens) (UniProt P11473)
# Assay: Vitamin D Receptor Selectivity Assay for Inhibitors of the Interaction of Thyroid Hormone Receptor and Steroid Receptor Coregulator 2
# Settings: VDR LBD/SRC2-3 peptide, fluorescence polarization, 3 h
# Description: NIH Molecular Libraries Probe Production Network [MLPCN] NIH Chemical Genomics Center [NCGC] MLPCN Grant: DK058080 Assay Provider: R. Kip Guy, St. Jude Children's Research Hospital NCGC Assay Overview: Thyroid receptor (TR) regulates many homeostatic processes including basal metabolism, cardiovascular function, body weight, and lipid trafficking. TR modulators are potential therapeutics for obesity and hyperlipidemias but current thyroid analogs have undesirable side effects, particularly cardiac stimulation. This secondary assay characterized compounds identified in the qHTS for Inhibitors of the Interaction of Thyroid Hormone Receptor and Steroid Receptor Coregulator 2 (PubChem AID 1485) for selectivity against the vitamin D receptor (VDR). […] Small molecule inhibitors that block the interaction of VDR and SRC2-3 are detected by a decrease in fluorescence polarization. […] Quantification of the vitamin D receptor-coregulator interaction. […]
# NCGC Assay Protocol Summary: Twenty uL/well 1 uM VDR and 5 nM Alexa Fluor 647 SRC2-3 peptide in buffer (25 mM PIPES, pH 6.75, 50 mM NaCl, 0.01% NP-40, 6 uM LG190178, and 4% DMSO) was dispensed into black solid 384-well plates (Costar 3710) using a Biomek FX (Beckman Coulter) liquid handling system. […] The plates were read by an Envision (Perkin Elmer) to detect fluorescence polarization of Alexa Fluor 647 (620 nm excitation and 688 nm emission).
# Chain of Vitamin D3 receptor (Homo sapiens) (P11473 whole entry, looked up): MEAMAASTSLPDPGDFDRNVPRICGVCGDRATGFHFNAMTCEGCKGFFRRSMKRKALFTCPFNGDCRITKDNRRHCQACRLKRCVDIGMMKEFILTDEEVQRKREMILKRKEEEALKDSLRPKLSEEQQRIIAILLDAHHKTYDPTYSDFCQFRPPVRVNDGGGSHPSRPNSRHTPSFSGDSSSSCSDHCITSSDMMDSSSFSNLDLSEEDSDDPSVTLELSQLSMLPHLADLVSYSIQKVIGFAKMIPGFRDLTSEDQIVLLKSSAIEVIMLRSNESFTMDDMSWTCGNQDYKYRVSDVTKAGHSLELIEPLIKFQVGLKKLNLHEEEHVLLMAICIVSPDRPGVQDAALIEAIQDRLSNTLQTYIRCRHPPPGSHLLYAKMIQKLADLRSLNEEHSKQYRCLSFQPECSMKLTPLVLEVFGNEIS
row,SMILES,outcome
1,O=C(COC(=O)c1cccc([N+](=O)[O-])c1)NC1C2CC3CC(C2)CC1C3 (stereo unspecified),inactive
